Source: PubChem (National Center for Advancing Translational Sciences (NCATS))
TDP1 cell CPT = qHTS for Inhibitors of human tyrosyl-DNA phosphodiesterase 1 (TDP1): qHTS in cells in presence of CPT; chicken DT40 Tdp1-/-;hTDP1 cells + 20 nM CPT, ATP luminescence, 48 h; Potency, µM (highest dose often 46.2 µM), actives largely listed as inhibitors; 12% of 420,000 active; note: nearly all actives have a fitted effect of over 55% in size
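Chicken DT40 Tdp1-/- cells stably complemented with human TDP1 were seeded at 400 cells/well in medium containing 20 nM camptothecin, exposed to pin-transferred compounds, and grown at 37 °C for at least 48 hr. Viability was read as ATP luminescence.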
ATXN2 expr inh = Primary qHTS for Inhibitors of ATXN expression. 0.72% of 360,000 active. AID 1745845, 2022. Potency, µM (highest dose often 57 µM), usual class: inhibitors. HEK-293 ATXN2-luciferase reporter, luminescence, 24 h; note: nearly all actives have a fitted effect of over 55% in size
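qHTS (up to 57 uM final) was run with 24 h compound exposure of reporter cells at 37 °C. Each well was multiplexed: SteadyGlo luminescence measured ATXN2-luciferase expression after a fluorogenic Gly-Phe-AFC viability readout (25 uM final).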
TGFb inhibitor = qHTS for Inhibitors of TGF-b. AID 588855, 2011. HepG2 CAGA-GFP TGF-b/SMAD3 reporter, GFP fluorescence, 18 h; TGF-beta stimulated, 500 pg/mL final. 1.2% of 410,000 active. Potency, µM (top dose mostly 46.1 µM), actives largely listed as inhibitors; note: nearly all actives have a fitted effect of over 65% in size
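Smad-responsive CAGA-GFP expression was quantified in HEPG2 cells exposed to compounds and 500 pg/mL final TGF-beta for 18 h at 37 degrees C; unstimulated wells defined full inhibition.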
DT40 TDP1 no CPT = qHTS for Inhibitors of human tyrosyl-DNA phosphodiesterase 1 (TDP1): qHTS in cells in absence of CPT; DT40 Tdp1-/- hTDP1 cells, no CPT, ATP luminescence, 48 h; Potency, µM (titrated, usually from 46.2 µM), hits mostly inhibitors; 15% of 420,000 active; note: nearly all actives have a fitted effect of over 55% in size
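Camptothecin absent (DMSO only). Human TDP1-complemented DT40 knockout cells, 400 cells/well, 37 °C for minimum 48 hr; ATP measured via CellTiter-Glo, 30 min dark incubation, luminescence.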
S2 tox = Viability Counterscreen for Primary qHTS for Inhibitors of ATXN expression; S2 cells (HEK-293 line with an ATXN2-luciferase reporter) viability, CellTiter-Fluor protease fluorescence, 24 h; Potency, µM (series often up to 56.7 µM), hits mostly cytotoxic; 0.49% of 400,000 active; note: nearly all actives have a fitted effect of over 40% in size
HepG2 viability = qHTS for Inhibitors of TGF-b: Cytotox Counterscreen; HepG2 CAGA-GFP viability, ATP luminescence, 18 h; 0.76% of 410,000 active; Potency, µM (titrated, usually from 46.1 µM), most hits filed as cytotoxic
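HepG2 CAGA-GFP cells (1000/well, DMEM with 1% FBS) received compound, then TGF-beta at 500 pg/mL final, and were incubated 18 hours at 37 degrees C. Viability was read by CellTiter-Glo luminescence. Media-only wells were set as complete cell-killing and DMSO as no toxicity.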
A number is an active result; – = inactive; ? = inconclusive; · = no result shown. Hits are enriched below; roughly 17% of the tested compounds scored in any of these assays. Calls come from the whole dose curve; as a rule, active = well fitted curve in the direction sought with a large enough effect; inconclusive = small, poorly fitted or top-dose-only effect, or another doubt; inactive = no such curve, though single readings can be large; an effect the other way counts as inactive or inconclusive.

SMILES	TDP1 cell CPT	ATXN2 expr inh	TGFb inhibitor	DT40 TDP1 no CPT	S2 tox	HepG2 viability
COc1ccccc1CCNC(=O)CSCC(=O)Nc1ccccc1F	–	·	–	–	–	–
O=[N+]([O-])c1ccc(NN=Cc2ccccc2O)nc1	5.8µM	?	?	5.8µM	·	–
Cc1cccc(-c2noc(CCC(=O)N3CCN(c4cc(C)ccc4C)CC3)n2)c1	–	–	?	–	–	–
CC(C)N(C(=O)[C@H]1C[C@H](CC(=O)NCCC2=CCCCC2)C(=O)N2CCc3c([nH]c4ccc(Cl)cc34)[C@]12C)C(C)C	29µM	–	?	26µM	–	–
Cc1cc2cc(C#N)c(N3CCOCC3)nc2cc1Cl	–	·	–	?	–	–
COc1ccc(NC(=O)c2ccc(-c3ccc(-c4noc(C)n4)cc3C)cc2)cc1OCCN(C)C	5.2µM	·	·	2.6µM	·	·
CCOC(=O)N1CCN(C(=O)CSCC(=O)N=c2sc3cc(OC)ccc3n2C)CC1	?	–	–	?	–	–
COc1cc(/C=C/C(=O)Nc2nnc(CC(C)(C)C)s2)cc(OC)c1OC	?	–	–	21µM	–	–
O=c1c(N2CCN(c3cccc(C(F)(F)F)c3)CC2)csc2ccccc12	20.6µM	?	?	25.9µM	–	–
COCCCNC(=O)C[C@H]1C[C@H](C(=O)N2CCCCC2)[C@@]2(C)c3[nH]c4ccc(Cl)cc4c3CCN2C1=O	21µM	–	–	13µM	–	–
O=C(Nc1cc(Cl)cc(Cl)c1)c1ccc(F)c(S(=O)(=O)N2CCCCCC2)c1	5.17µM	·	?	10.3µM	·	–
COc1ccc(CCNC(=O)/C(C#N)=C2\N=C(NC(=O)c3ccco3)c3ccccc32)cc1	?	–	–	16µM	–	–
CCN(CC)C(=O)c1sc2c(c1C)c(=O)n(-c1ccccc1)c(=O)n2CC(=O)Nc1ccc(C)cc1C	?	–	–	–	–	–
CCC1=C2CC[C@H]3C(=O)N(CC(=O)OC)C(=O)[C@H]3[C@H]2[C@@]2(C)C(=NCC(=O)OC)OC(=O)N2C1=O	–	–	–	–	–	–
O=C(Cn1c(C(=O)N2CCc3ccccc3C2)cc2sccc21)c1ccccc1	29.1µM	–	–	?	–	–
CC1CCN(Cc2c(C(=O)N3CCc4ccccc4C3)nc3ccc(Cl)cn23)CC1	21µM	–	–	?	–	–
O=[N+]([O-])c1ccc(S(=O)(=O)N2CCN(c3ccc(N4CCOCC4)nn3)CC2)cc1	–	–	–	–	–	–
Cc1ccc(C)c(N2CCN(C(c3ccc(N(C)C)cc3)c3nnnn3C(C)(C)C)CC2)c1 (stereo unspecified)	?	–	–	?	–	–
Cc1ccc(-n2c(SCC(=O)Nc3cccc(S(N)(=O)=O)c3)nc3ccccc32)cc1	18µM	–	?	?	–	–
CC(C)CC1C(=O)N(Cc2cn(CCC3OCCO3)nn2)CCS(=O)(=O)N1Cc1ccc(-c2ccc(F)cc2)cc1 (stereo unspecified)	?	?	?	23µM	·	–
O=C(Nc1ccc2oc(-c3cccc4c(Br)cccc34)nc2c1)c1ccc(F)cc1	?	–	–	10µM	–	–
CS(=O)(=O)c1oc(-c2ccc(F)cc2)nc1S(=O)(=O)c1ccc(Cl)cc1	0.58µM	·	3.2µM	0.82µM	·	5µM
CCOC(=O)c1csc(-c2csc(CCNC(=O)c3ccccc3)n2)n1	?	·	–	?	–	–
Clc1ccc(OCCOCCOc2cccc3cccnc23)c(Br)c1	23µM	–	?	?	–	16µM
CC(C)C(N)c1csc(NC(=O)Nc2ccccc2C(C)(C)C)n1 (stereo unspecified)	18µM	–	?	?	–	–
SMILES	TDP1 cell CPT	ATXN2 expr inh	TGFb inhibitor	DT40 TDP1 no CPT	S2 tox	HepG2 viability
CC(C)CCNC(=O)Nc1cc(C(=O)NCc2cccc(F)c2)ccc1N1CCCC1	–	?	–	?	?	–
O=C(NCCN1C(=O)S/C(=C\c2ccccc2)C1=O)C1CCN(S(=O)(=O)c2cccs2)CC1	13µM	–	?	18.4µM	–	–
COc1ccc(CCN(C)C(=O)c2cc(S(=O)(=O)N3CCCCC3)ccc2Cl)cc1OC	?	–	–	23µM	–	–
CCCC(=O)OCOC(=O)C1=C(C)NC(C)=C(C(=O)OC)C1c1cccc(Cl)c1Cl (stereo unspecified)	·	–	·	·	–	·
CCCCCCN1C=CC(=C2C(=O)c3ccccc3C2=O)C=C1	?	?	–	?	–	–
COc1ccc(Cn2c(CNS(=O)(=O)c3ccc(Cl)s3)nc3cccnc32)cc1	?	·	?	16.4µM	·	–
Cc1onc(-c2c(Cl)cccc2Cl)c1C(N)=S	–	–	–	–	–	–
CC(=O)c1cccc(-c2ccnc3c2CC(C(=O)Nc2cccc(NS(C)(=O)=O)c2)O3)c1 (stereo unspecified)	14.6µM	–	–	9.2µM	–	–
CCc1ccc2c(c1)C1(SC(NC(C)=O)=NN1C(C)=O)C(=O)N2CC (stereo unspecified)	–	–	–	–	?	–
CCOC(=O)CN1CCC(C2(c3cc4ccccc4[nH]3)OCCO2)CC1	–	·	–	–	?	–
CCOc1ncccc1C(=O)NCc1ccccc1F	–	–	–	–	–	–
OCC1(Cc2cccc(Cl)c2)CCCN(Cc2sc(N3CCCC3)nc2Cl)C1 (stereo unspecified)	20.6µM	·	?	18.4µM	–	–
CC1CCN(S(=O)(=O)c2nnc(NC(=O)c3ccc(C(C)C)cc3)s2)CC1	?	–	–	–	–	–
NC(=O)/C(N=Nc1ccccc1)=N/Nc1ccccc1	18µM	–	–	?	–	–
COc1ccc(CN2[C@@H](CC(C)=O)c3cc(C(F)(F)F)ccc3S2(=O)=O)cc1	16µM	–	–	21µM	–	–
C=CCC(=O)N(CC)CC1CCCN(CCc2cccc(F)c2)C1 (stereo unspecified)	–	–	–	–	–	–
COc1ccc2[nH]cc(CCNc3ncnc4ccc(-c5cccc(C#N)c5)cc34)c2c1	21µM	·	·	?	·	·
CC(=O)Nc1ccc(Nc2ncnc3sc4c(c23)CCCC4)cc1	?	–	–	?	–	–
C=CCOc1ccc(C2NC(=O)c3ccccc3O2)cc1OC (stereo unspecified)	–	·	–	–	–	–
CCOC(=O)C1=C(N)Oc2cc(O)ccc2C1c1ccccc1 (stereo unspecified)	?	·	?	?	?	–
CC(NC(=O)C(=O)N1CCCCC1)C(c1cccs1)N1CCN(c2ccccc2)CC1 (stereo unspecified)	–	–	–	–	–	–
